{"source": "PubChem BioAssay (NCI)", "note": "Compounds without any hit were thinned out: in the full panel of roughly 83,000, 20% have a hit.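 Cell lines were cultured in 96-well plates, exposed to a single compound concentration, and assessed for percent growth 48 hours later.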 The source made the active and inactive calls."}
{"system": "OVCAR-8 ovarian", "test": "NCI-60 one-dose screen, 48 h (100 = growth as untreated, 0 = no growth, -100 = all killed)", "conditions": "10 µM unless noted", "experimental": "Growth inhibition of the OVCAR-8 human tumor cell line is measured as a screen for anti-cancer activity. Cells are grown in 96 well plates and exposed to the test compound for 48 hours. Compounds are tested at a single concentration, which is 10^-5 M for most compounds. The reported endpoint is percent growth (GI% or GIPRCNT), where numbers from 0 - 100% represent growth inhibition, and numbers from -100% - 0 represent cell death. For example, a value of 40 represents 60% growth inhibition. A value of 0 means no net growth occurred over the course of the experiment. A value of -40 indicates 40% of cells at the beginning of the experiment died by the end of the experiment. A value of -100 means all cells are dead at the end of the experiment.\nNCI-60 Human Tumor Cell Lines Screen was performed using the standard one-dose NCI protocol, which is described in more detail at https://dtp.cancer.gov/discovery_development/nci-60/default.htm.\nCompounds with GIPRCNT values below 10 were considered active. Activity score was based on GIPRCNT using the following formula: […]\nScore is 0 for GIPRCNT values of 100 or above, 50 for GIPRCNT values of 0, and 100 for GIPRCNT values of -100."}
{"smiles": "Cc1cc2ccccn2c1C(=O)c1ccc(C(=O)c2ccccc2)cc1", "growth": "87.9% (inactive)"}
{"smiles": "COc1ccc(C(=O)/C=C/c2cccc(Nc3ccnc4cc(Cl)ccc34)c2)cc1", "growth": "10.2% (inactive)"}
{"smiles": "COc1ccc2cc(-c3nc4ccccc4[nH]3)c(=O)oc2c1", "growth": "101% (inactive)"}
{"smiles": "O=C1CSC(c2ccccc2Cl)N1c1nnc(Cn2nnc3ccccc32)o1", "note": "(stereo not given)", "growth": "82.5% (inactive)"}
{"smiles": "COc1cc(/C=C/C(=O)CC(=O)/C=C/c2ccc(OC(=O)CCNC34CC5CC(CC(C5)C3)C4)c(OC)c2)ccc1OC(=O)CCNC12CC3CC(CC(C3)C1)C2", "growth": "14.7% (inactive)"}
{"smiles": "Cc1ccccc1NC(=O)N/C(N)=N/c1nc2ccccc2s1", "growth": "19.7% (inactive)"}
{"smiles": "CCOC(=O)C1C(=O)NC(C(=O)OCC)(C(=O)OCC)C1CC", "note": "(stereo not given)", "growth": "108% (inactive)"}
{"smiles": "O=C1CNc2cc(Cl)ccc2N1", "growth": "99.7% (inactive)"}
{"smiles": "CNc1nc(NC2CCCC2)nc(Sc2ccc(OC)cc2)n1", "growth": "20.2% [100 µM] (inactive)"}
{"smiles": "CC[C@@H](C)/C=C(C)/C=C/C(=O)c1c(O)c(-c2ccc(O)cc2)cn(OC2CC(=O)CCC(C)OC(=O)CC2O)c1=O", "note": "(stereo not given in full)", "growth": "17.5% (inactive)"}
{"smiles": "CCNCCCn1c2c(c3ccc(F)cc3c1=O)C(=O)c1cc(OC)cnc1-2", "growth": "-15.1% (active)"}
{"smiles": "CC1C(C)N(C(=O)CCl)c2ccccc2N1C(=O)CCl", "note": "(stereo not given)", "growth": "-20.8% (active)"}
{"smiles": "CC1CN(C2CCCCC2)C(=O)NC1=O", "note": "(stereo not given)", "growth": "104% (inactive)"}
{"smiles": "COc1cc(/C=C/C(=O)C(C(=O)/C=C/c2ccc(OC(=O)CCNc3nnc(C)s3)c(OC)c2)C(=O)CCNc2nnc(C)s2)ccc1OC(=O)CCNc1nnc(C)s1", "growth": "7.54% (active)"}
{"smiles": "O=C(O)CCC(=O)OC[C@@H](NC(=O)C(Cl)Cl)[C@H](O)c1ccc([N+](=O)[O-])cc1", "growth": "94.4% (inactive)"}
{"smiles": "CCCn1c(N)c(C(=O)CNc2ccc(I)cc2)c(=O)[nH]c1=O", "growth": "49.5% (inactive)"}
{"smiles": "Cc1ccc(OCC(=O)Nc2ccc(Oc3ccccc3)cc2)c([N+](=O)[O-])n1", "growth": "79% (inactive)"}
{"smiles": "c1cc[n+](Cc2ccnc3ccccc23)cc1", "growth": "99.6% (inactive)"}
{"smiles": "COc1ccc(CNC(=O)c2c(C)n([O-])c3ccc(OC)cc3[n+]2=O)cc1", "growth": "87% (inactive)"}
{"smiles": "O=c1sc2ncnc3ncn1c32", "growth": "78.3% (inactive)"}
{"smiles": "Cc1ccc(S(=O)(=O)N2CCN(C(=O)CSc3nc4ccc(C)cc4[nH]3)CC2)cc1", "growth": "74.5% (inactive)"}
{"smiles": "COc1ccc2c(c1)CC[C@@H]1[C@@H]2CC[C@]2(C)[C@@H](O)C(=O)C[C@@H]12", "growth": "101% (inactive)"}
{"smiles": "CCCCCCCCCCCCCCCCNC(=O)Nc1ccc2ccccc2c1", "growth": "104% (inactive)"}
{"smiles": "O=C(Nc1nc2c(C(F)(F)F)cccc2s1)c1cc(Cl)ccc1O", "growth": "6.2% (active)"}
{"smiles": "COc1ccc(NC(=O)[C@@H]2C[C@H]2c2ccccc2)c(C(N)=O)c1", "growth": "99.1% (inactive)"}
{"smiles": "CCCCCCCCN(CCO)CCCCCCCC", "growth": "101% (inactive)"}
{"smiles": "NS(=O)(=O)c1cc(C2(O)NC(=O)c3ccccc32)ccc1Cl", "note": "(stereo not given)", "growth": "103% (inactive)"}
{"smiles": "CC(=O)Nc1cc2c3c(cccc3c1)-c1ccccc1-2", "growth": "86.1% (inactive)"}
{"smiles": "O=C1c2cccc(NCCN=Cc3ccccc3O)c2C(=O)c2c(NCCN=Cc3ccccc3O)cccc21", "growth": "17% (inactive)"}
{"smiles": "CO[C@H]1/C=C/O[C@@]2(C)Oc3c(C)c(O)c4c(O)c(c(/C=N/N5C(C)CN(Cc6ccc(C#N)cc6)CC5C)c(O)c4c3C2=O)NC(=O)/C(C)=C\\C=C\\[C@H](C)[C@H](O)[C@@H](C)[C@@H](O)[C@@H](C)[C@H](OC(C)=O)[C@@H]1C", "note": "(stereo not given in full)", "growth": "49.7% (inactive)"}
{"smiles": "CCSc1nc(-c2ccco2)n2nc(-c3ccco3)cc2n1", "growth": "97.1% (inactive)"}
{"smiles": "O=C(N/N=C/c1cccc(O)c1O)c1ccccc1", "growth": "4.99% (active)"}
{"smiles": "COc1cc(-c2nnc(-c3nc(-c4cc(OC)c(OC)c(OC)c4)n4ccccc34)o2)ccc1N", "growth": "50.8% (inactive)"}
{"smiles": "N#Cc1c(-c2ccccc2)cc(-c2ccccc2)n(CCC(=O)O)c1=O", "growth": "50.3% (inactive)"}
{"smiles": "COc1ccc(/C=C2/SC(=Nc3c(C)nn(-c4ccccc4)c3N)NC2=O)cc1", "growth": "70.2% (inactive)"}
{"smiles": "COc1cc(C2CC(C3C(=O)N(C)C(=O)N(C)C3=O)=NN2c2cc(Cl)cc(Cl)c2)cc(OC)c1OC", "note": "(stereo not given)", "growth": "96.7% (inactive)"}
{"smiles": "Cc1nn(-c2nc3ccccc3s2)c(C)c1Oc1ccccc1O", "growth": "50.6% (inactive)"}
{"smiles": "O=c1[nH]c(SCc2ccccc2)nc2nc(Nc3ccc(NC(=S)Nc4ccccc4)cc3)nc(-c3ccc(O)cc3O)c12", "growth": "108% (inactive)"}
{"smiles": "CC[C@@H](c1ccc(O)c(O)c1)[C@@H](CC)c1ccc(O)c(O)c1", "growth": "101% (inactive)"}
{"smiles": "COc1cc(C2CC(c3ccc(C)cc3)=NN2C=O)ccc1OCCN(C)C", "note": "(stereo not given)", "growth": "92.6% (inactive)"}
